C diff growth: C. difficile growth inhibitors, primary screen, HTS; growth activity, negative = inhibition, % at 16 µg/mL (by protocol); hit rate 0.25% among 86,000; Clostridium difficile clinical isolate growth, OD600, 24 h; active compounds read low; AID 1259249, 2017;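 active = mean growth activity at or below -80% and every replicate also at or below -80%; inconclusive = mean at or below -80% but some replicate above -80%; inactive = mean growth activity above -80%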
Pf Dd2 inh: P. falciparum Dd2 growth inhibitors, primary screen, SYBR Green fluorescence, single dose replicates | hit rate 2.3% among 94,000 | 72 h; active compounds read low | activity change, % at 10 µM; in the data active = activity change below about -80%; inconclusive = no clear call, values can overlap the other calls
Numbers stand for hits; . = inactive; ? = inconclusive; / = no result shown. An excerpt weighted towards active compounds, which were near 2.4% of everything screened.

SMILES	C diff growth	Pf Dd2 inh
COc1ccc(-c2ccccc2[C@H]2[C@@H](C#N)N(C(=O)C3CCCCC3)[C@H]2CO)cc1	.	-92.7
COc1ccc(-c2ccccc2[C@H]2[C@@H](CO)N(C(=O)C3CCOCC3)[C@H]2C#N)cc1	.	-86.8
CCCC(=O)N1CCC2(CC1)CN(Cc1ccc(Cl)cc1)[C@H](CO)c1[nH]c3cc(OC)ccc3c12	.	-84.9
CS(=O)(=O)N1[C@@H]2Cn3c(ccc(C4=CCCC4)c3=O)[C@H]1[C@@H](C(=O)N1CCCCC1)[C@@H]2CO	.	.
COC(=O)c1ccc(CN2CC(=O)N3[C@H](CO)[C@@H](c4ccc(-c5ccccc5F)cc4)[C@H]3C2)cc1	.	-83.2
C[C@H](CO)N1C[C@H](C)[C@@H](CN(C)S(=O)(=O)c2ccccc2)Oc2c(NC(=O)Nc3cccc4ccccc34)cccc2C1=O	.	.
CCCC(=O)Nc1ccc2c(c1)OC[C@@H](C)N(Cc1cccc(F)c1)C[C@@H](C)[C@H](OC)CN(C)C2=O	/	-87.5
COc1ccc(S(=O)(=O)N(C)C[C@@H]2OCCCC[C@@H](C)Oc3ccc(NC(=O)c4ccccc4)cc3C(=O)N([C@H](C)CO)C[C@@H]2C)cc1	.	.
COc1cccc(-c2cccc(-c3nc(C(=O)NCc4ccc(Oc5ccccc5)cc4)cc4c3[C@@H](CCO)N(S(=O)C(C)(C)C)C4)c2)c1 (some centres not stated)	.	-84
COc1ccc2c3c(n(C)c2c1)[C@H](CO)N(C(=O)Nc1ccc(F)cc1)CC31CN(C(=O)c2ccc3c(c2)OCO3)C1	.	-89
Cc1ccc(S(=O)(=O)Nc2ccc3c(c2)C(=O)N([C@@H](C)CO)C[C@H](C)[C@@H](CN(C)S(=O)(=O)c2ccc(C)cc2)OCCCC[C@H](C)O3)cc1	/	.
Cc1nn(C)cc1NC(=O)C[C@H]1CC[C@H]2[C@@H](COc3ccc(NC(=O)Nc4cccc(Cl)c4)cc3C(=O)N2C)O1	.	.
CCCC#Cc1ccc2c(c1)O[C@@H](CN(C)C(=O)Nc1ccc(OC)cc1)[C@@H](C)CN([C@H](C)CO)S2(=O)=O	.	.
COc1ccc(S(=O)(=O)Nc2ccc3c(c2)C(=O)N([C@@H](C)CO)C[C@H](C)[C@@H](CN(C)S(=O)(=O)c2ccccc2)OCCCC[C@@H](C)O3)cc1	.	-88
C[C@@H]1CCCCO[C@H](CN(C)S(=O)(=O)c2ccccc2)[C@H](C)CN([C@@H](C)CO)C(=O)c2cc(NC(=O)Nc3ccccc3)ccc2O1	/	.
CCNC(=O)c1cc2c(c(-c3cccc(-c4cc5ccccc5o4)c3)n1)[C@@H](CCO)N(C(=O)NC(C)C)C2	.	.
C[C@H]1CN([C@@H](C)CO)C(=O)c2cccc(NC(=O)Nc3ccccc3)c2O[C@H]1CN(C)C(=O)Nc1ccc2c(c1)OCO2	/	.
C[C@@H]1CCCCO[C@@H](CN(C)C(=O)Nc2ccc3c(c2)OCO3)[C@H](C)CN([C@@H](C)CO)C(=O)c2cc(NC(=O)c3ccccc3)ccc2O1	.	.
COc1ccc2c3c([nH]c2c1)[C@H](CO)N(Cc1cc(F)ccc1F)CC31CCN(C(C)=O)CC1	.	-90
COc1cccc(S(=O)(=O)N2CCC3(CC2)CN(C(=O)Nc2ccc(F)cc2)[C@H](CO)c2[nH]c4cc(OC)ccc4c23)c1	.	.
COCC(=O)Nc1ccc2c(c1)OC[C@@H](C)N(Cc1ccncc1)C[C@@H](C)[C@H](OC)CN(C)C2=O	.	.
C[C@@H]1CN([C@H](C)CO)C(=O)c2cccc(NC(=O)CCCCCC(=O)Nc3ccccc3N)c2O[C@@H]1CN(C)C(=O)Nc1ccc(F)cc1	.	-86
COc1ccc(S(=O)(=O)N(C)C[C@H]2OCCCC[C@H](C)Oc3ccc(NC(=O)c4ccccc4)cc3C(=O)N([C@H](C)CO)C[C@@H]2C)cc1	.	.
COc1ccc(S(=O)(=O)N(C)C[C@H]2OCCCC[C@H](C)Oc3ccc(NS(=O)(=O)c4ccccc4)cc3C(=O)N([C@H](C)CO)C[C@H]2C)cc1	.	/
Cc1ccc(S(=O)(=O)Nc2ccc3c(c2)C(=O)N([C@@H](C)CO)C[C@H](C)[C@@H](CN(C)S(=O)(=O)c2ccc(Cl)cc2)OCCCC[C@@H](C)O3)cc1	.	?
SMILES	C diff growth	Pf Dd2 inh
C[C@H]1CN([C@@H](C)CO)C(=O)c2c(c3ccccc3n2C)-c2ccccc2CO[C@@H]1CN(C)Cc1ccccc1C(F)(F)F	.	-85
COc1cc(CN2C[C@@H]3N[C@H](C2)C3c2ccc(-c3cncnc3)cc2)cc(OC)c1 (some centres not stated)	.	.
C[C@H]1CN([C@@H](C)CO)C(=O)c2cccc(NC(=O)C3CC3)c2O[C@@H]1CN(C)Cc1ccc(-c2ccccc2)cc1	.	.
C[C@@H]1CN([C@H](C)CO)C(=O)c2c(c3ccccc3n2C)-c2ccccc2CO[C@@H]1CN(C)Cc1cccc(C(F)(F)F)c1	.	-87.0
O=S(=O)(Cc1ccccc1)N1[C@H](CO)[C@@H](c2ccccc2)C12CN(CCC(F)(F)F)C2	.	-84
C[C@@H]1CCCCO[C@@H](CN(C)S(=O)(=O)c2ccccc2)[C@H](C)CN([C@H](C)CO)C(=O)c2cc(NC(=O)c3ccccc3)ccc2O1	/	.
Cc1ccc(S(=O)(=O)N(C)C[C@H]2OCCCC[C@@H](C)Oc3ccc(NC(=O)Nc4ccccc4)cc3C(=O)N([C@@H](C)CO)C[C@H]2C)cc1	.	.
C[C@@H]1CN([C@H](C)CO)C(=O)c2cc(NC(=O)Nc3ccc(F)cc3)ccc2O[C@@H]1CN(C)S(=O)(=O)c1ccc(F)cc1	.	.
COc1ccc(NC(=O)Nc2ccc3c(c2)[C@H]2C[C@@H](CC(=O)N(C)C)O[C@H](CO)[C@H]2O3)cc1	.	.
Cc1noc(C)c1S(=O)(=O)N(C)C[C@H]1OCCCC[C@@H](C)Oc2ccc(NC(=O)c3ccccc3)cc2C(=O)N([C@@H](C)CO)C[C@@H]1C	.	-84
CC(C)C#Cc1ccc([C@@H]2[C@@H](CO)N3C(=O)CN(C(=O)Cc4ccccc4)C[C@H]23)cc1	.	.
C[C@H](CO)N1C[C@H](C)[C@H](CN(C)Cc2ccc3c(c2)OCO3)OCCCC[C@H](C)Oc2ccc(NC(=O)Nc3ccc(C(F)(F)F)cc3)cc2C1=O	.	.
CO[C@@H]1CC[C@@H]2CCN(C)C(=O)CCCN(C)C(=O)c3cc(C#N)ccc3OC[C@@H]1O2	.	/
C[C@H]1CN([C@@H](C)CO)C(=O)c2c(c3ccccc3n2C)-c2ccccc2CO[C@@H]1CN(C)Cc1ccc(F)cc1	.	-83
Cc1noc(C)c1S(=O)(=O)Nc1ccc2c(c1)C(=O)N([C@H](C)CO)C[C@@H](C)[C@H](CN(C)S(=O)(=O)c1ccc(F)cc1)O2	.	.
O=C(c1cccc(F)c1)N1CC(=O)N2[C@H](CO)[C@H](c3ccc(-c4cccnc4)cc3)[C@@H]2C1	.	.
C[C@H]1CN([C@@H](C)CO)C(=O)c2cc(NS(C)(=O)=O)ccc2O[C@H]1CN(C)Cc1ccc(C(=O)O)cc1	/	.
C[C@@H]1CCCCO[C@@H](CN(C)S(=O)(=O)c2cccs2)[C@@H](C)CN([C@@H](C)CO)C(=O)c2cc(NC(=O)Nc3ccc(C(F)(F)F)cc3)ccc2O1	.	-87
O=C(NC1CCCC1)N1CC(=O)N2[C@H](C1)[C@H](c1ccc(-c3cccc(F)c3)cc1)[C@@H]2CO	.	.
C[C@H]1CN([C@@H](C)CO)C(=O)c2cccc(NC(=O)C3CC3)c2O[C@H]1CN(C)C(=O)Nc1ccc2c(c1)OCO2	.	.
